# Shiga toxin inh – blocks Shiga toxin action in Vero cells | AID 2315 | Vero cells, Shiga toxin protein synthesis inhibition reporter | inhibition, % at 38.7 µM | hit rate 9.2% among 290,000; in the data active means inhibition mostly above about 28%, no sharp cut-off; inactive means mostly below about 43%; further: 0% is about no effect
# Vaccinia mCherry – inhibitors of vaccinia virus infection (mCherry reporter signal); Vaccinia virus mCherry reporter infection, fluorescence; Potency, µM (highest dose often 36.5 µM), for the others: top-dose activity change, negative = inhibition, hits mostly inhibitors; hit rate 0.63% among 310,000; AID 720579; calls by dose curve; tested in A549 cells; further: potency means the concentration at half of the fitted maximal effect; on the % scale 0 is the no-effect control and ±100 the full control effect; nearly all actives have a fitted effect of over 35% in size
# VACV Venus inh – inhibitors of vaccinia virus (Venus reporter) | Vaccinia virus Venus reporter expression, fluorescence | Potency, µM (titrated, usually from 36.5 µM), inactives show at the highest dose activity change, negative = inhibition, actives largely listed as inhibitors | hit rate 0.46% among 330,000 | AID 720580; calls by dose curve; tested in A549 cells; further: potency means the concentration at half of the fitted maximal effect; on the % scale 0 is the no-effect control and ±100 the full control effect; nearly all actives have a fitted effect of over 30% in size
# MARV entry inh – Marburg virus entry inhibition; Marburg virus pseudotyped entry inhibition, cell reporter; Potency, µM (doses to about 37.8 µM), without a hit: at the top dose activity change, negative = inhibition, most hits filed as inhibitors; hit rate 1.8% among 300,000; AID 540276; calls by dose curve; tested in HEK293 cells; further: potency means the concentration at half of the fitted maximal effect; on the % scale 0 is the no-effect control and ±100 the full control effect
# Cycloheximide cs – affects cycloheximide protein synthesis inhibition readout, counter-screen. cell reporter, cycloheximide protein synthesis inhibition counterscreen. max response, %. hit rate 12% among 300,000. AID 2314; in the data active means max response mostly above about 13%, no sharp cut-off; inactive means mostly below about 14%; further: read at 38.3 µM for the half of the compounds with a filed dose; 0% is about no effect
# LASV entry inh – blocks Lassa virus binding to or entry into cells; Lassa virus pseudotype entry inhibition, cell reporter; Potency, µM (doses to about 37.9 µM), for inactives: at the top dose activity change, negative = inhibition, actives largely listed as inhibitors; hit rate 1.2% among 300,000; AID 540256; calls by dose curve; tested in HEK293 cells; further: potency means the concentration at half of the fitted maximal effect; on the % scale 0 is the no-effect control and ±100 the full control effect; nearly all actives have a fitted effect of over 50% in size
# * hit, by the source's call; i = inactive; u = inconclusive; x = not tested or not shown; [ ] = another dose, or the depositor's remark. This excerpt belongs to a sample that is enriched for hits.
SMILES,Shiga toxin inh,Vaccinia mCherry,VACV Venus inh,MARV entry inh,Cycloheximide cs,LASV entry inh
Cc1ccccc1OCC(=O)NCC(=O)OCc1ccc2ccccc2c1,x,38%,-5%,x,x,x
O=C(/C=C\c1ccc2c(c1)OCO2)c1ccc(F)cc1,x,x,x,-9%[14.2 µM],x,x
Cc1cccc(N2CCN(C(=O)CN3C(=O)C4CC=CCC4C3=O)CC2)c1C (stereo not given),76*,i,-5%,21%[46.1 µM],28,-4%
N/C(=N\NC(=O)c1ccc(F)cc1)c1cc2ccccc2oc1=O,27,u,-8%,x,10,x
CCC(C)C(=O)Nc1nc2ccc(S(C)(=O)=O)cc2s1 (stereo not given),37*,-26%,-20%,u,20*,17%
Cc1nc(-c2ccc3c(c2)CCC(=O)N3)cs1,65*,i,-8%,7%[46.1 µM],29*,9%
Cc1ccccc1NC(=O)Nc1ccccn1,x,x,x,x,28*,x
Cc1cccc(N2CCc3c2nc2ccc(Br)cc2c3N)c1,43,11µM*,u,u,16*,10%
CCCCNC(=O)C[C@@H]1C[C@@]2(C(=O)OC)CCCCC=C2N(Cc2ccccc2)C1=O,x,-5%,7%,x,x,x
CCOc1cc(C=O)ccc1OS(=O)(=O)c1ccc(NC(C)=O)cc1,-8,i,-8%,2%,-1,0%
CCOc1ccc(C(=O)OC2CCN(C)CC2)cc1,26,-18%,-5%,u,14*,1%
CCN(Cc1ccccc1)C(=O)/C=C/c1ccccc1[N+](=O)[O-],14,x,x,-18%,-3,7%
CC(=O)Nc1ccc(SCC(=O)Nc2sccc2C#N)cc1,63*,-14%,11%,24%[46.1 µM],33*,19%
CSc1ccc(CNCc2c(C(=O)O)c(C)n(Cc3ccc(F)cc3Cl)c2C)cc1,x,-12%,-2%,-16%[46.1 µM],x,-5%[46.1 µM]
Cc1ccc(C(=O)N/C(=C\c2ccccc2)C(=O)OCc2ccccc2)cc1,71*,-24%,-22%,-6%,45*,-8%
Cc1ccc(C(=O)NCCCc2ccccc2)c(Cl)c1,x,-9%,3%,-30%[46.1 µM],37*,-7%[46.1 µM]
CC(=NNc1nc2ccccc2o1)c1ncccn1,x,0.71µM*,u,0.4µM*,x,0.89µM*
CC(/C=N/NC(=O)c1nnn(-c2nonc2N)c1CN(C)C)=C\c1ccco1,1,-16%,-12%,-3%[46.1 µM],0,11%[46.1 µM]
CCCN1CCC(=O)N(C(CSc2ccc(Br)cc2)Cc2ccccc2)CC1 (stereo not given),-10,x,x,x,-5,x
CCOC(=O)c1cc(NC(=O)Nc2ccccn2)c(C)nc1C,37,x,x,x,27*,x
CCS(=O)(=O)N1Cc2ccccc2CC1C(=O)Nc1ccc(C)cc1 (stereo not given),49,x,x,-20%,13,1%
COc1ccc(Nc2nc(-c3sc(NC(C)=O)nc3C)cs2)cc1,1,x,x,-2%,-1,x
CN(Cc1cnc2nc(N)nc(N)c2n1)c1ccc(C(=O)N[C@H](CCC(=O)O)C(=O)O)cc1,x,x,x,0.04µM*,x,x
COc1ccc(CCNC(=O)c2ccc(N3CCCCS3(=O)=O)cc2)cc1OC,-4,x,x,x,6,x
CC(=O)c1cccc(Nc2ccc(-c3ccccc3F)nn2)c1,94*,3%,-9%,u,38*,-22%
SMILES,Shiga toxin inh,Vaccinia mCherry,VACV Venus inh,MARV entry inh,Cycloheximide cs,LASV entry inh
Cc1cccc(N2CCN(Cc3nc(-c4cccc(Cl)c4)oc3C)CC2)n1,-3,-9%,12%,7.1µM*,1,-21%
Cc1ccc(CCNc2ccccc2)c[n+]1[O-],11,x,x,18%,15*,5%
CN1CCN(C(c2ccccc2Cl)c2sc3nc(-c4ccco4)nn3c2O)CC1 (stereo not given),x,i,-5%,x,x,11%[46.1 µM]
CCCCc1ccc(NC(=O)CSC2=C(C#N)C(c3ccco3)C3=C(CCCC3=O)N2)cc1 (stereo not given),-3,-9%,-11%,u,19*,u
Nc1ccc(-c2cc(-c3ccc(N)cc3)nc(-c3ccccc3)n2)cc1,-4,-11%,-3%,-2%,5,u
CCCCNC(=O)c1ccc(CS(=O)(=O)c2ccc(C)cc2)o1,12,-11%,-4%,u,-3,16µM*
O=c1[nH]c(=O)n(-c2ccccc2)c(O)c1/C=C1/C(c2ccccc2)=Nc2ccccc21,30*,u,u,-15%,48*,-14%
COc1cccc2c1C(=O)c1c(O)c3c(c(O)c1C2=O)C[C@](O)(C(C)=O)C[C@H]3O[C@@H]1C[C@@H](N)[C@@H](O)[C@@H](C)O1,x,44%,481%,x,x,x
O=C(O/N=C\c1ccc(N2CCCCC2)c([N+](=O)[O-])c1)c1ccc(Cl)cc1Cl,-7,i,-9%,-18%,-3,2%
O=C(NCCc1ccccc1)C1=CCN(S(=O)(=O)c2ccccc2)CC1,35,x,x,x,30*,x
CS(=O)(=O)NN1C(=O)c2ccccc2NC1c1ccccc1 (stereo not given),34*,0%,-13%,u,25*,-1%
CCc1ccc(NC(=O)Nc2cccs2)cc1,56*,x,-10%,u,20*,u
O=S(=O)(NCCc1nnc2ccc(SCc3ccc(C(F)(F)F)cc3)nn12)c1ccccc1,x,-19%,-13%,x,x,-18%[46.1 µM]
CC1(C)CC(NC(=O)N2c3ccccc3Sc3ccccc32)CC(C)(C)N1,-3,-23%,-12%,3.2µM*,-2,-4%
O=C(CSc1ccc2ccccc2n1)Nc1ccc(N2CCOCC2)cc1,49*,-20%,-10%,-29%[46.1 µM],31*,0%
COc1ccc([C@H]2C[C@H](c3ccc(C)cc3)Nc3nc(N)nn32)cc1,x,x,x,7%,x,x
O=C(c1ccccc1)c1ccc[nH]1,x,-12%,-7%,-3%[46.1 µM],x,2%[46.1 µM]
Cc1cccc(N=C2NN=C(c3c(C)[nH]c4ccccc34)CS2)c1,13,u,u,u,6,u
CCOc1nc(-c2ccncc2)nc2ccccc12,-3,x,x,u,-2,9%
COCCCNc1ncnc2sc(C(=O)N3CCCCC3)c(C)c12,x,-9%,0%,x,x,x
COC(=O)c1c(CSc2cccc(C)c2)noc1C(=O)NCc1ccco1,23,i,-22%,x,21*,x
O=C(COc1cccnc1[N+](=O)[O-])NCc1ccc(F)cc1,-7,x,x,x,-5,x

# Bioassay records deposited in PubChem BioAssay by National Center for Advancing Translational Sciences (NCATS).
